Whole data set: some 33,000 sequences, median “E-score (-0.5 to 0.5)” near -0.01, cut for the highest 2% near 0.26. The full list was thinned out, with the highest values kept by preference.
molecular target: Ste12 (UniProt P13574); assay: PBM E-score (8-mer binding enrichment) (E-score (-0.5 to 0.5)); higher = stronger / more preferred TF binding; conditions: protein concentration: 200 nM; construct: GST-DNA-binding domain
Method in brief: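 Yeast transcription factors carrying a GST tag, as full-length proteins or DNA-binding domains, were produced by PURExpress in vitro transcription/translation. About 100-200 nM protein was applied to universal all-10-mer Agilent arrays, double-stranded by primer extension on fresh or once-stripped slides. Bound protein was detected with fluorescent anti-GST, and scans were normalised with masliner. The Universal PBM Analysis Suite gave each ungapped eight-base word, pooled with its reverse complement, an E-score, a modified Wilcoxon-Mann-Whitney statistic.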

Chain of UniProt P13574 (P13574 whole entry, the tested form may be a part): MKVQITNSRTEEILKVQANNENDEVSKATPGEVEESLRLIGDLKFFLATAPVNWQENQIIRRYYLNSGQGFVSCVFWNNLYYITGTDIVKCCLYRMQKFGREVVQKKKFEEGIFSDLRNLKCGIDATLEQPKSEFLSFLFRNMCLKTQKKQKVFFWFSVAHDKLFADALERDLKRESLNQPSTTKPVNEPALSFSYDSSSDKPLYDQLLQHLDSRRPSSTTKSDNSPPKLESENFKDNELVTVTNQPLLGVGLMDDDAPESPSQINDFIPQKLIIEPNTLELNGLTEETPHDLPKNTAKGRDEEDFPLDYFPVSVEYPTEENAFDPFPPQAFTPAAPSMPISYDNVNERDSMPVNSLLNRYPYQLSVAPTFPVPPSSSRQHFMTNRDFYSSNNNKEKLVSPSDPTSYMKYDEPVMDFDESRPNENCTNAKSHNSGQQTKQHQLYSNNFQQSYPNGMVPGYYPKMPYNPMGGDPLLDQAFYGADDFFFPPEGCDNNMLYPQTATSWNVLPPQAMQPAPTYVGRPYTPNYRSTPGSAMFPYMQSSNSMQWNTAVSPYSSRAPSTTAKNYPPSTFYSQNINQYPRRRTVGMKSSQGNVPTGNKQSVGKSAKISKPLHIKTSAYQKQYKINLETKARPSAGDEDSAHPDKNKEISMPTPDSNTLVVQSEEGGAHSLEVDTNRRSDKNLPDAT

Row | Sequence | PBM E-score
1 | GATGCAAC | -0.0126
2 | CCCGGCCG | -0.239
3 | AACAGAAA | 0.311
4 | CTGTGAAG | 0.00467
5 | ACAAAACC | 0.171
6 | ACTCCCCG | 0.07
7 | AAGAAGAA | 0.123
8 | AGGTGAAA | 0.235
9 | GGAAAAGA | 0.05
10 | ACAAACAA | 0.0589
11 | GTCACTAA | 0.0793
12 | CTTGAACC | -0.0679
13 | CGCGGGGA | 0.333
14 | CGTTTCGA | 0.195
15 | AAACTTTA | 0.294
16 | CTAACAAA | 0.0819
17 | GTCTGATA | 0.16
18 | AGGTTTCC | -0.0692
19 | CGAATACA | 0.0383
20 | AATTTTTA | 0.283
21 | ATGTTGTA | -0.00602
22 | GATGATGC | -0.125
23 | CAGTTAAA | -0.00288
24 | AAACCGTT | 0.00687
25 | CCGCACCC | 0.222

Row | Sequence | PBM E-score
26 | AGCCCCTC | -0.00471
27 | CTGGCATC | -0.283
28 | AGTTTTAC | 0.143
29 | TCAGACGA | -0.0271
30 | TTATAAAA | 0.268
31 | ATTAATAG | 0.283
32 | ACTGGTCT | -0.117
33 | GAATAATA | 0.286
34 | CTTTAAAA | 0.266
35 | GAAAGAAC | -0.00643
36 | GTTGCGAA | 0.093
37 | ATTCCACA | 0.268
38 | GCCAAAGA | -0.0779
39 | CGTAAAAA | 0.126
40 | AACCCGCC | 0.0991
41 | CAACCGCG | 0.0561
42 | CGGGAGTC | -0.12
43 | AAAGCAAA | 0.148
44 | AAGTTTCC | 0.11
45 | CGTATAAC | -0.0972
46 | AAACAAGC | 0.202
47 | AGATTAAT | 0.0881
48 | CCCATAGA | -0.143
49 | TCGTGAAA | 0.177
50 | AGTAGAAA | 0.297

Row | Sequence | PBM E-score
51 | CGGCTAAG | 0.0459
52 | GCCCACAC | 0.0974
53 | AGGCTCGG | -0.112
54 | AACGATTC | -0.0106
55 | CTCGTTTC | 0.242
56 | TCAAAAGA | 0.202
57 | AAAACAGC | 0.127
58 | CCAAACCA | 0.0357
59 | ATCTCAAT | 0.0795
60 | AGATAGAA | -0.0615
61 | GTCTTATA | 0.0618
62 | TAAGCCAA | 0.00854
63 | TCTTCTCA | 0.019
64 | GTTTATTA | 0.304
65 | ATTTATTA | 0.292
66 | AAATGATC | -0.0582
67 | AAAATTAT | 0.337
68 | GAACAACC | 0.00021
69 | GCGAGCCA | -0.0412
70 | CGCTTCGA | -0.0748
71 | AACAAAAG | 0.119
72 | CAAACATG | 0.179
73 | AGGATGAA | 0.128
74 | GTAAAACA | 0.323
75 | ATTTTTGA | 0.298

Row | Sequence | PBM E-score
76 | AGCCCCCA | -0.118
77 | ATTTAGCG | -0.0176
78 | CCAAACGA | 0.0156
79 | CTTTGACA | -0.0728
80 | ACCTCCCC | 0.161
81 | CCGTTGCC | -0.253
82 | AACATAGA | 0.287
83 | GATAAACA | 0.096
84 | AGATACAT | 0.00257
85 | AACCGCCC | 0.00313
86 | ATAGGAAA | 0.0645
87 | AATAAGAT | 0.00235
88 | CACTTATG | 0.00871
89 | GTAACAGA | 0.334
90 | ATAAATTC | 0.102
91 | GTCGCTGA | 0.0069
92 | AATTTTAA | 0.318
93 | CGGAAAAA | 0.343
94 | ACTTTAAT | 0.263
95 | CAAACGCC | 0.0326
96 | ACAGTGCA | -0.00511
97 | CCCCGCCA | 0.38
98 | CGAGCGCA | 0.0982
99 | GACATTTA | -0.0124
100 | GTATTTCA | 0.1

Row | Sequence | PBM E-score
101 | CGCCGGCC | -0.00587
102 | TACTATCA | 0.13
103 | GCCTATCC | -0.214
104 | AGGTCAGA | -0.113
105 | GAAACAAC | 0.334
106 | AGAGACAA | -0.154
107 | ACCACCGG | -0.0277
108 | CAAAAAAG | 0.159
109 | CGCGGCGA | 0.126
110 | ATTGAAAG | 0.0623
111 | GACAGAAA | 0.168
112 | AATGAACC | 0.105
113 | ATTTGAAC | 0.123
114 | ATTAAATA | 0.292
115 | ACGCTAGA | -0.209
116 | ATAAACTG | 0.302
117 | GGGGGAAA | 0.241
118 | TATATTAA | 0.22
119 | CTGCGCCC | -0.239
120 | GCAAAGCA | -0.148
121 | ACACATAA | 0.19
122 | AGGGTTTC | 0.114
123 | AATTAAAA | 0.308
124 | ATATTTCA | 0.139
125 | CGTTAAAA | -0.00084

Row | Sequence | PBM E-score
126 | ACAAGCAA | -0.00365
127 | CGTCGCGC | 0.00057
128 | TAGTTTCA | 0.36
129 | AAGTTTTG | 0.116
130 | AGAGCCCC | -0.201
131 | CTTTAAAC | 0.0682
132 | ATTAAAGC | 0.0638
133 | GATAAAAC | 0.327
134 | AAAACAAC | 0.154
135 | AAAAATAT | 0.339
136 | AAGTTTCA | 0.437
137 | ATAAAAAG | 0.315
138 | ATTCTGAC | 0.0839
139 | CGCAATCA | 0.0872
140 | AAATTGAA | 0.185
141 | ATCACCGG | -0.0135
142 | CTCGTTTA | 0.0722
143 | GCTGAAAA | 0.17
144 | TGTTTAAA | 0.26
145 | CGGCTATC | -0.174
146 | ACCGCGCG | 0.273
147 | ATGTGAAA | 0.202
148 | AACTATGG | -0.0761
149 | CGTAACAA | 0.293
150 | CCCGTTTA | 0.0626

Row | Sequence | PBM E-score
151 | GCCGCCGC | -0.0603
152 | CCAGATCC | -0.149
153 | GCATCTAC | 0.0977
154 | CCCGAGTC | 0.0359
155 | CAATCTTC | 0.144
156 | AGATGTGA | 0.262
157 | ATCGTTTC | 0.35
158 | CGTTACAG | 0.146
159 | ACAAGCGG | 0.106
160 | CCCCACCC | 0.361
161 | CTACAAAA | 0.228
162 | ACATACAG | 0.0443
163 | CAGGGCGA | -0.103
164 | TGATTACA | -0.00637
165 | CAACATGA | 0.0787
166 | CCCTCCCC | 0.333
167 | CTAACGCA | -0.0702
168 | ACAGCGAG | -0.00798
169 | GTGCAAGA | -0.145
170 | AGCGATCG | 0.00873
171 | TTATTAAA | 0.321
172 | TTCTAAAA | 0.292
173 | CAAACAAC | 0.223
174 | CTACGCTC | -0.00605
175 | AAAAATCC | 0.178

Row | Sequence | PBM E-score
176 | CACCACTC | -0.164
177 | GTTTCATA | 0.481
178 | CAAACGGA | 0.0164
179 | ACTACTCA | -0.0467
180 | CCGCCTTA | 0.0555
181 | ATTGTTTA | 0.0651
182 | ACCAAAAC | 0.235
183 | TGAATGAA | 0.208
184 | CATTAAAC | 0.191
185 | AAGCTCAG | -0.179
186 | AAGTAGTG | -0.075
187 | ATTAGGAC | -0.179
188 | TATCTTCA | 0.15
189 | ATGATACG | 0.25
190 | GGACAGGA | -0.152
191 | AGTAGACG | -0.0195
192 | AAACATAC | 0.241
193 | TAATAATA | 0.181
194 | CGCTCAAC | -0.108
195 | AAATGATT | 0.197
196 | TTCTGAAA | 0.365
197 | TAATAAAA | 0.225
198 | CCCGAAAC | 0.303
199 | GTTTTCCA | 0.093
200 | GAGCGAGC | -0.00859

Row | Sequence | PBM E-score
201 | CTAAAAAA | 0.278
202 | CTTCTGCC | -0.122
203 | ACGCTGTG | -0.038
204 | TCGTTTCA | 0.467
205 | CCCTAACG | -0.00496
206 | CTGTGAAC | -0.0759
207 | CAGCGATC | -0.00075
208 | CTTGTGTA | 0.0226
209 | CAACTTGA | 0.0746
210 | CGACCGTC | -0.173
211 | TCCGATCA | 0.0466
212 | TAACGCGA | 0.0877
213 | AAAACAAG | 0.104
214 | ACTTGGAT | 0.0871
215 | CAACATAA | 0.189
216 | CTTATAAA | 0.223
217 | TAGTGATA | -0.126
218 | GCATCAGC | 0.034
219 | AAAAGAAG | 0.072
